An excerpt weighted towards active compounds, which were near 4.2% of everything screened.
tim10-1 inh: inhibits growth of tim10-1 mutant yeast | 330,000 compounds, 2.2% hits | inhibition, % at 20 µM | S. cerevisiae tim10-1 ts strain growth, BacTiter-Glo, 24 h | AID 463190;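 active = inhibition of at least 40%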;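 note: mutant grown at 25 °C; 0% = DMSO wells with yeast and 100% = wells holding no yeast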
TIM10 inh: TIM10 yeast growth inhibition | S. cerevisiae TIM10 strain growth, BacTiter-Glo luminescence, 24 h | inhibition, % at 10 µM | 330,000 compounds, 1.4% hits;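 active = inhibition of 40% or more at the single tested concentration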;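 note: wild-type TIM10 isogenic control strain grown at permissive 25 °C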
V-ATPase pH: regulators of yeast V-ATPase proton transport; S. cerevisiae, pHLuorin cytosolic pH fluorescence; response, % at 10 µM; 350,000 compounds, 0.37% hits; AID 504577; in the data active = response mostly above about 7.3%, no sharp cut-off; inactive = mostly below about 5.4%; note: actives read high
NLRP3 yeast inh: NALP3 inhibition in yeast | Yeast reconstituted NLRP3/ASC/caspase-1, beta-gal luminescence, 24 h | inhibition, % at 10 µM | 330,000 compounds, 0.39% hits | AID 2825;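 active = inhibition of 50% or more; inactive = inhibition below 50%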;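 note: plate controls were induced DMSO wells for no effect and uninduced yeast grown without galactose for full effect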
NALP1 yeast inh: NALP1 inhibition; S. cerevisiae NALP1/ASC/caspase-1 growth, X-gal OD620, 72 h; inhibition, % at 10 µM; 280,000 compounds, 0.61% hits; in the data active = inhibition mostly above about 24%, no sharp cut-off; inactive = mostly below about 32%
tim23-1 inh: inhibits growth of tim23-1 mutant yeast. S. cerevisiae tim23-1 growth, BacTiter-Glo luminescence, 24 h. inhibition, % at 20 µM. 330,000 compounds, 1.3% hits. AID 463212;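 active = growth inhibition of the mutant yeast at or above 50%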;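 note: temperature-sensitive mutant grown at 25 °C; plate controls were DMSO-treated mutant yeast for no effect and medium wells lacking yeast for full effect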
tim10-1 confirm: tim10-1 yeast growth inhibition, confirmed; shares compounds with tim10-1 inh; S. cerevisiae tim10-1 ts strain growth, BacTiter-Glo, 24 h; inhibition, % at 20 µM; 7,400 compounds, 56% hits;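 active = inhibition of yeast growth at or above a set limit in either of two repeat tests at 20 µM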;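 note: tim10-1 mutant grown at permissive 25 °C to find synthetic lethal compounds; 0% = DMSO yeast wells and 100% = medium wells without yeast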
TIM10 conf: confirmation of TIM10 yeast growth inhibitors | S. cerevisiae tim10 strain growth, BacTiter-Glo luminescence, 24 h | AID 463215 | inhibition, % at 10 µM | shares compounds with TIM10 inh | 4,600 compounds, 63% hits;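 active = inhibition of yeast growth at or above a set limit in either of two replicates at 10 µM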;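 note: this counterscreen used the strain with wild-type TIM10; 0% = yeast with DMSO and 100% = medium wells lacking yeast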
tim23-1 confirm: tim23-1 yeast growth inhibition, confirmed; shares compounds with tim23-1 inh; inhibition, % at 20 µM; 4,400 compounds, 83% hits; S. cerevisiae tim23-1 growth, BacTiter-Glo luminescence, 24 h;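 active = inhibition above about 39% in either of two replicate wells at 20 µM, limit read from the data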;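 note: temperature-sensitive tim23-1 mutant grown at 25 °C; 0% = DMSO wells with yeast and 100% = medium wells without yeast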
Starred values were filed as active, the others as inactive.

Screening CCOC(=O)c1sc(NC(=O)c2c(C)nn(Cc3ccccc3)c2C)cc1C returned tim10-1 inh 43*, TIM10 inh 61*, V-ATPase pH 0, NLRP3 yeast inh 22, NALP1 yeast inh 33, tim23-1 inh 50*, tim10-1 confirm 46*, TIM10 conf -1 and tim23-1 confirm 52*.
Screening COc1ccc(C(=O)Nc2ccccc2C(=O)N/N=C/c2ccco2)cc1 returned tim10-1 inh 67*, TIM10 inh 47*, V-ATPase pH -10, NLRP3 yeast inh 3, NALP1 yeast inh 6, tim23-1 inh 72*, tim10-1 confirm 68*, TIM10 conf 43* and tim23-1 confirm 72*.
For CCN(C[C@H]1N[C@@](Cc2ccccc2)(C(=O)OC)[C@H]2C(=O)N(Cc3ccccc3)C(=O)[C@@H]12)C(=O)Nc1ccc(C(F)(F)F)cc1 the results were tim10-1 inh 76*, TIM10 inh 72*, V-ATPase pH -2, NLRP3 yeast inh 19, tim23-1 inh 70*, tim10-1 confirm 81*, TIM10 conf 69* and tim23-1 confirm 75*.
For CC1CC(C)(C)N(C(=O)CN2CCN(C)CC2)c2ccccc21 (stereo not drawn) the results were tim10-1 inh 26, TIM10 inh 8, V-ATPase pH 0, NLRP3 yeast inh 12, NALP1 yeast inh 32 and tim23-1 inh 17.
Screening O=C1C(Cl)=C(NCc2cccnc2)C(=O)c2ccccc21 returned tim10-1 inh 45*, TIM10 inh 39, V-ATPase pH -1, NLRP3 yeast inh 2, NALP1 yeast inh 17, tim23-1 inh 69*, tim10-1 confirm 30 and tim23-1 confirm 64*.
Screening NC(=O)c1ccc[n+]([C@H]2O[C@@H](COP(=O)([O-])OP(=O)(O)OC[C@H]3O[C@@H](n4cnc5c(N)ncnc54)[C@H](O)[C@@H]3O)[C@H](O)[C@@H]2O)c1 returned tim10-1 inh 78*, TIM10 inh 59*, V-ATPase pH 0, NLRP3 yeast inh 11, tim23-1 inh 71*, tim10-1 confirm 75*, TIM10 conf 45* and tim23-1 confirm 78*.
CC1(C)NC(=O)N(CC(=O)N2CCN(c3cccc(Cl)c3)CC2)C1=O was read as tim10-1 inh 2, TIM10 inh -6, V-ATPase pH 0, NLRP3 yeast inh 4 and tim23-1 inh 2.
`Cc1cc(N2CCCC2)nc(SCC(=O)c2ccccc2)n1` gave tim10-1 inh 18, TIM10 inh -4, V-ATPase pH -2, NLRP3 yeast inh 34, NALP1 yeast inh 5 and tim23-1 inh 34.
For CCCC(=O)Nc1cc(-c2nn(C)c(=O)c3ccccc23)ccc1N1CCCCC1 the results were tim10-1 inh 25, TIM10 inh 22, V-ATPase pH 8, NLRP3 yeast inh -6 and tim23-1 inh 18.
`Cc1ccc(C(=O)OCn2ncc(Cl)c(Cl)c2=O)cc1` gave tim10-1 inh 75*, TIM10 inh 72*, V-ATPase pH 2, NLRP3 yeast inh 4, NALP1 yeast inh -7, tim23-1 inh 79*, tim10-1 confirm 78*, TIM10 conf 70* and tim23-1 confirm 71*.
For COC(=O)C1=C(C)N(Cc2ccco2)C(=O)/C1=C\c1ccc([N+](=O)[O-])cc1 the results were tim10-1 inh 62*, TIM10 inh 66*, V-ATPase pH -2, NLRP3 yeast inh 14, NALP1 yeast inh -13, tim23-1 inh 64*, tim10-1 confirm 77*, TIM10 conf 74* and tim23-1 confirm 57*.
For C[C@@H]1CN([C@H](C)CO)C(=O)c2c(c3ccccc3n2C)-c2ccccc2CO[C@H]1CN(C)C(=O)Nc1ccccc1 the results were V-ATPase pH 3.
Screening COC(=O)c1ccccc1-c1ccc(/C=N/NC(=O)c2cc3ccccc3o2)o1 returned tim10-1 inh 8, TIM10 inh 25, V-ATPase pH 0, NLRP3 yeast inh -1, NALP1 yeast inh 27 and tim23-1 inh 46.
